# Laboratory results from PubChem BioAssay (NCATS).
# “And” between values parts separate entries of the source, which are not always exact repeats. Equal values may be shown once. A number with no mark means an inactive call. Results filed as inconclusive are left out. Where a call stands in place of a potency, no number is given. For some assays here: Measured potencies and affinities stand elsewhere. The source made the active and inactive calls.
# Key:
# [1] = Ebola virus entry assay, green fluorescence channel
# [2] = Ebola virus entry assay, blue channel fluorescence
# [3] = Ebola virus entry assay, green fluorescence channel; remark: listed apart in the source
# [4] = Ebola virus entry assay, ratio channel
# [5] = Ebola virus entry assay, green channel fluorescence
# [6] = Ebola virus entry assay, blue channel fluorescence; remark: listed apart in the source
# [7] = Ebola virus entry assay, reporter ratio channel; AC50: Channel type: primary unless noted; outcome: Channel type: primary unless noted
# [8] = Ebola virus entry assay, blue channel (ratio component)
# [9] = qHTS Assay for Identifying Gametocytocidal Compounds (AID 743244; active = well fitted curve in the direction sought with a large enough effect; an effect the other way counts as inactive or inconclusive; note: potency is the fitted concentration of half-maximal effect;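 for max response: actives lower the fluorescent signal which means gametocytes are killed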); conditions: P. falciparum 3D7 stage III-V gametocytes, alamarBlue, 72 h; max response: active compounds read low
# In short: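 In this qHTS viability screen, late-stage 3D7 gametocytes are incubated with compound for 72 h, then with alamarBlue for 24 h; reduced resorufin fluorescence marks killing.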
# [10] = Ebola virus entry assay, ratio channel readout
# [11] = Ebola virus entry assay, blue channel fluorescence; remark: listed apart in the source
# [12] = qHTS assay for cell viability of HEK293 cells (AID 743288; active = well fitted curve in the direction sought with a large enough effect; an effect the other way counts as inactive or inconclusive; note: nearly all actives have a fitted effect of over 50% in size); conditions: ATP luminescence (CellTiter-Glo), 18 h; max response: active compounds read low
# In short: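 Quantitative high-throughput screen: compounds were pinned onto parental HEK293 cells (2,000 per well) after a minimum 5 h settling at 37 C, incubated 18 h at 37 C, and intracellular ATP measured by luciferase luminescence.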
# [13] = qHTS assay for cell viability of the p53RE-bla HCT-116 cell line (AID 743292; active = well fitted curve in the direction sought with a large enough effect; an effect the other way counts as inactive or inconclusive; note: nearly all actives have a fitted effect of over 55% in size); conditions: p53RE-bla HCT-116 viability, ATP luminescence, 16 h; series mostly up to 95 µM
# In short: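 ATP-based luminescence, 16 h compound exposure at 37 C, p53RE-bla HCT-116 cells at 4,000/well.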
structure (smiles),measurement,setting,value
C[C@H]1[C@H](NC(=O)/C(=N/OC(C)(C)C(=O)O)c2csc(N)n2)C(=O)N1S(=O)(=O)O (stereo in doubt),efficacy,[1],16.2%
same,outcome,[2],inactive
same,outcome,[3],inactive
same,outcome,[4],inactive
same,outcome,[5],inactive
same,outcome,[6],inactive
same,outcome,[7],inactive
same,outcome,[8],inactive
CC[C@@H](CO)NC(=O)[C@@H]1C=C2c3cccc4c3c(cn4C)C[C@H]2N(C)C1,max response,[9],1.36%
same,efficacy,[1],9.51%
same,outcome,[2],inactive
same,outcome,[10],inactive
same,outcome,[4],inactive
same,outcome,[5],inactive
same,outcome,[6],inactive
same,outcome,[7],inactive
CC(C)NCC(O)c1ccccc1Cl (centres undefined),efficacy,[1],16.7%
same,outcome,[11],inactive
same,outcome,[4],inactive
same,outcome,[5],inactive
same,outcome,[7],inactive
same,outcome,[8],inactive
CCOC(=O)[C@H](CCc1ccccc1)N[C@@H](C)C(=O)N1[C@H](C(=O)O)C[C@@H]2CCC[C@@H]21,efficacy,[1],-29.2%
same,outcome,[2],inactive
same,outcome,[10],inactive
same,outcome,[4],inactive
same,outcome,[5],inactive
same,outcome,[6],inactive
same,outcome,[7],inactive
same,outcome,[8],inactive
COc1ccc(OC)c(C(O)CNC(=O)CN)c1 (centres undefined),efficacy,[1],13.6%
same,outcome,[2],inactive
same,outcome,[10],inactive
same,outcome,[11],inactive
same,outcome,[5],inactive
same,outcome,[6],inactive
same,outcome,[7],inactive
same,outcome,[8],inactive
CC(C)NCC(O)COc1cccc2[nH]ccc12 (centres undefined),efficacy,[1],-19.5%
same,outcome,[2],inactive
same,outcome,[10],inactive
same,AC50,[11],39.8 µM (active)
same,outcome,[4],inactive
same,outcome,[5],inactive
same,outcome,[6],inactive
same,AC50,[7],39.8 µM (active)
O=C(CCCN1CCC(O)(c2ccc(Cl)cc2)CC1)c1ccc(F)cc1,efficacy,[1],61.7%
same,outcome,[3],inactive
same,outcome,[10],inactive
same,AC50,[11],10 µM (active)
same,AC50,[4],10 µM (active)
same,AC50,[7],10 µM (active)
COC(=O)C1=C(C)NC(C)=C(C(=O)OC(C)C)C1c1cccc2nonc12 (centres undefined),efficacy,[1],-20.5%
same,outcome,[3],inactive
same,outcome,[10],inactive
same,outcome,[4],inactive
same,outcome,[5],inactive
same,outcome,[6],inactive
same,outcome,[7],inactive
same,outcome,[8],inactive
Cn1ccc2cc3c(cc21)CCN3C(=O)Nc1cccnc1,efficacy,[1],-35.6%
same,outcome,[11],inactive
same,outcome,[4],inactive
same,outcome,[5],inactive
same,outcome,[7],inactive
same,outcome,[8],inactive
NC(=O)c1cn(Cc2c(F)cccc2F)nn1,efficacy,[1],-11.2%
same,outcome,[2],inactive
same,outcome,[10],inactive
same,outcome,[11],inactive
same,outcome,[5],inactive
same,outcome,[6],inactive
same,outcome,[7],inactive
same,outcome,[8],inactive
Cc1nc(N)nc(N)c1-c1ccc(Cl)c(Cl)c1,efficacy,[1],-23%
same,AC50,[11],12.6 µM (active)
same,AC50,[4],28.2 µM (active)
same,outcome,[5],inactive
same,AC50,[7],28.2 µM (active)
N=c1nc(N2CCCCC2)cc(N)n1O,efficacy,[1],-16.3%
same,outcome,[3],inactive
same,outcome,[10],inactive
same,outcome,[5],inactive
same,outcome,[6],inactive
same,outcome,[7],inactive
same,outcome,[8],inactive
CC(C)OC(=O)C(C)(C)Oc1ccc(C(=O)c2ccc(Cl)cc2)cc1,efficacy,[1],75.8%
same,outcome,[3],inactive
same,outcome,[10],inactive
same,outcome,[11],inactive
same,outcome,[4],inactive
same,outcome,[7],inactive
same,outcome,[8],inactive
CC(C)Oc1ccc2c(=O)c(-c3ccccc3)coc2c1,efficacy,[1],27.1% and 23.5%
same,outcome,[11],inactive
same,outcome,[4],inactive
same,outcome,[5],inactive
same,outcome,[7],inactive
same,outcome,[8],inactive
CCOP(=S)(OCC)Oc1cc(C)nc(C(C)C)n1,max response,[9],18.9%
same,max response,[12],0.702% and -4.39%
same,Potency,[13],inactive
same,efficacy,[1],13.4%
same,outcome,[11],inactive
same,outcome,[4],inactive
same,outcome,[5],inactive
same,outcome,[7],inactive
same,outcome,[8],inactive
NCC(O)c1ccc(O)cc1 (centres undefined),max response,[9],3.16% and 11.7%
same,max response,[12],1.63%
same,Potency,[13],inactive
same,efficacy,[1],-25.6%
same,outcome,[11],inactive
same,outcome,[4],inactive
same,outcome,[5],inactive
same,outcome,[7],inactive
same,outcome,[8],inactive
O=C(NC(O)C(Cl)(Cl)Cl)NC(O)C(Cl)(Cl)Cl (centres undefined),max response,[9],-4.63%
same,efficacy,[1],18%
same,outcome,[11],inactive
same,outcome,[4],inactive
same,outcome,[5],inactive
same,outcome,[7],inactive
same,outcome,[8],inactive
CC(=O)Nc1cc([As](=O)(O)O)ccc1O,max response,[9],0.387%
same,efficacy,[1],15.5%
same,outcome,[11],inactive
same,outcome,[4],inactive
same,outcome,[5],inactive
same,outcome,[7],inactive
same,outcome,[8],inactive
CC(C)=CC1C(C(=O)OCc2cccc(Oc3ccccc3)c2)C1(C)C (centres undefined),max response,[9],5.27%
same,efficacy,[1],-13.4%
same,outcome,[11],inactive
same,outcome,[4],inactive
same,outcome,[5],inactive
same,outcome,[7],inactive
same,outcome,[8],inactive
COc1ccc(Cc2nccc3cc(OC)c(OC)cc23)cc1OC,max response,[9],8.87% and -8.15%
same,efficacy,[1],13%
same,outcome,[11],inactive
same,outcome,[4],inactive
same,outcome,[5],inactive
same,outcome,[7],inactive
same,outcome,[8],inactive
CC(C)(N)Cc1ccc(Cl)cc1,max response,[9],12.2%
same,efficacy,[1],29.5%
same,outcome,[11],inactive
same,outcome,[4],inactive
same,outcome,[5],inactive
same,outcome,[7],inactive
same,outcome,[8],inactive
CCCC1CCCCN1 (centres undefined),max response,[9],-2.88%
same,efficacy,[1],-19.4%
same,outcome,[11],inactive
same,outcome,[4],inactive
same,outcome,[5],inactive
same,outcome,[7],inactive
same,outcome,[8],inactive
Cc1cccc(C)c1NC1=NCCCS1,max response,[9],0.533% and 4.4%
same,efficacy,[1],-17.5%
same,outcome,[11],inactive
same,outcome,[4],inactive
same,outcome,[5],inactive
same,outcome,[7],inactive
same,outcome,[8],inactive
CC(=O)[C@H]1CC[C@H]2[C@@H]3CC[C@H]4C[C@](C)(O)CC[C@]4(C)[C@H]3CC[C@]12C,max response,[9],-7.05% and 9.26%
same,efficacy,[1],28.4%
same,outcome,[11],inactive
same,outcome,[4],inactive
same,outcome,[5],inactive
same,outcome,[7],inactive
same,outcome,[8],inactive
Cn1cnc2c(F)c(Nc3ccc(Br)cc3Cl)c(C(=O)NOCCO)cc21,efficacy,[1],24.6%
same,outcome,[11],inactive
same,outcome,[4],inactive
same,outcome,[5],inactive
same,outcome,[7],inactive
same,outcome,[8],inactive
NC(=O)N/N=C/c1ccc([N+](=O)[O-])o1,efficacy,[1],31.4%
same,outcome,[11],inactive
same,outcome,[4],inactive
same,outcome,[5],inactive
same,outcome,[7],inactive
same,outcome,[8],inactive
CCCc1nc2c(C)cc(-c3nc4ccccc4n3C)cc2n1Cc1ccc(-c2ccccc2C(=O)O)cc1,efficacy,[1],21.4%
same,outcome,[11],inactive
same,outcome,[4],inactive
same,outcome,[5],inactive
same,outcome,[7],inactive
same,outcome,[8],inactive
CC(=O)SC[C@@H](C)C(=O)N1CCC[C@H]1C(=O)N[C@@H](Cc1ccccc1)C(=O)O,efficacy,[1],13.4%
same,outcome,[11],inactive
same,outcome,[4],inactive
same,outcome,[5],inactive
same,outcome,[7],inactive
same,outcome,[8],inactive
CCN(CC)CCOC(=O)C(O)(c1ccccc1)c1ccccc1,max response,[9],-7.9%
same,efficacy,[1],-15.5%
same,outcome,[11],inactive
same,outcome,[4],inactive
same,outcome,[5],inactive
same,outcome,[7],inactive
same,outcome,[8],inactive
C=CCN1CC[C@]23c4c5ccc(O)c4O[C@H]2C(=O)CC[C@@]3(O)[C@H]1C5,max response,[9],6.99% and 10.2%
same,efficacy,[1],15.7%
same,outcome,[11],inactive
same,outcome,[4],inactive
same,outcome,[5],inactive
same,outcome,[7],inactive
same,outcome,[8],inactive
FC(F)(F)c1cccc(C2=CCN(CCc3ccc4ccccc4c3)CC2)c1,max response,[9],11.8%
same,efficacy,[1],-24.5%
same,outcome,[11],inactive
same,outcome,[4],inactive
same,outcome,[5],inactive
same,outcome,[7],inactive
same,outcome,[8],inactive
CC(C)(C)NCC(O)c1cc(Cl)c(N)c(Cl)c1 (centres undefined),max response,[9],-5.19%
same,efficacy,[1],-12%
same,outcome,[11],inactive
same,outcome,[4],inactive
same,outcome,[5],inactive
same,outcome,[7],inactive
same,outcome,[8],inactive
CCCCOCCOCCOCc1cc2c(cc1CCC)OCO2,efficacy,[1],-21%
same,outcome,[11],inactive
same,outcome,[4],inactive
same,outcome,[5],inactive
same,outcome,[7],inactive
same,outcome,[8],inactive
CC[N+](CC)(CC)CC,max response,[9],-4.6% and 7.33%
same,efficacy,[1],-18.6%
same,outcome,[11],inactive
same,outcome,[4],inactive
same,outcome,[5],inactive
same,outcome,[7],inactive
same,outcome,[8],inactive
c1ccc2c(c1)OCC(C1=NCCN1)O2 (centres undefined),Potency,[9],6.31 µM (active) and 3.55 µM (active)
same,efficacy,[1],12.1%
same,outcome,[11],inactive
same,outcome,[4],inactive
same,outcome,[5],inactive
same,AC50,[7],35.5 µM (active)
same,outcome,[8],inactive
CN1CC(=O)N/C1=N/C(=O)Nc1cccc(Cl)c1,efficacy,[1],-15.3%
same,outcome,[11],inactive
same,outcome,[4],inactive
same,outcome,[5],inactive
same,outcome,[7],inactive
same,outcome,[8],inactive
O=C(O)c1ccc2[nH]cc(CCCCN3CC=C(c4ccccc4)CC3)c2c1,max response,[9],-6.11%
same,efficacy,[1],28%
same,outcome,[11],inactive
same,outcome,[4],inactive
same,outcome,[5],inactive
same,outcome,[7],inactive
same,outcome,[8],inactive
CC/C=C(\C(=O)N[C@@H]1C(=O)N2C(C(=O)OCOC(=O)C(C)(C)C)=C(COC(N)=O)CS[C@H]12)c1csc(N)n1,efficacy,[1],11.1% and -32.9%
same,outcome,[11],inactive
same,outcome,[4],inactive
same,outcome,[5],inactive
same,outcome,[7],inactive
same,outcome,[8],inactive
CC[N+]1(C)CCCC(OC(=O)C(O)(c2ccccc2)c2ccccc2)C1 (centres undefined),max response,[9],-8.23%
same,efficacy,[1],26%
same,outcome,[11],inactive
same,outcome,[4],inactive
same,outcome,[5],inactive
same,outcome,[7],inactive
same,outcome,[8],inactive
Cc1ncc(CNC(=O)N(CCCl)N=O)c(N)n1,max response,[9],-1.52% and 11.3%
same,efficacy,[1],16.2%
same,outcome,[11],inactive
same,outcome,[4],inactive
same,outcome,[5],inactive
same,outcome,[7],inactive
same,outcome,[8],inactive
CC1NCCOC1c1ccccc1 (centres undefined),max response,[9],1.41%
same,efficacy,[1],-41.7%
same,outcome,[11],inactive
same,outcome,[4],inactive
same,outcome,[5],inactive
same,outcome,[7],inactive
same,outcome,[8],inactive
Clc1cccc(N2CCNCC2)c1,max response,[9],0.639%
same,efficacy,[1],26.6%
same,outcome,[11],inactive
same,outcome,[4],inactive
same,outcome,[5],inactive
same,outcome,[7],inactive
same,outcome,[8],inactive
N#CC(C#N)=Cc1ccc(O)c(O)c1,max response,[9],25.4%
same,efficacy,[1],-17.1%
same,outcome,[11],inactive
same,outcome,[4],inactive
same,outcome,[5],inactive
same,outcome,[7],inactive
same,outcome,[8],inactive
